From PubChem BioAssay
The list is not random: actives were taken first. Their share in the collection is about 4.1%.
KLF5 inhibitor: suppresses KLF5 promoter-driven expression; DLD-1 KLF5 promoter-luciferase reporter, luminescence; inhibition, % at 5 µM; 290,000 compounds, 0.23% hits; AID 1700;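 active = inhibition above a per-plate limit of that plate's mean compound inhibition plus 3 SD, cut at about 60% in these data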;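 note: 0% = DMSO wells and 100% = LY294002 at 200 µM; higher means less KLF5 promoter-driven luciferase light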
Gli-Sufu block: blocks Gli-Sufu signaling in a luciferase reporter; Sufu-KO-LIGHT fibroblasts, Gli luciferase reporter luminescence; inhibition, % at 5 µM; 340,000 compounds, 0.74% hits; AID 588413;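 active = inhibition above about 55%, limit read from the data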;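 note: 0% = DMSO-treated cells and 100% = wells with medium but no cells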
Mdm2-MdmX inh: inhibitors of human Mdm2/MdmX interaction | O15151+Q00987 | SaOS-2 split-luciferase Mdm2/MdmX complementation, luminescence | inhibition, % at 8 µM | 330,000 compounds, 3% hits | AID 485346;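 active = inhibition of at least 50% at 8 µM in the primary screen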
Target sequence (O15151 whole entry, looked up): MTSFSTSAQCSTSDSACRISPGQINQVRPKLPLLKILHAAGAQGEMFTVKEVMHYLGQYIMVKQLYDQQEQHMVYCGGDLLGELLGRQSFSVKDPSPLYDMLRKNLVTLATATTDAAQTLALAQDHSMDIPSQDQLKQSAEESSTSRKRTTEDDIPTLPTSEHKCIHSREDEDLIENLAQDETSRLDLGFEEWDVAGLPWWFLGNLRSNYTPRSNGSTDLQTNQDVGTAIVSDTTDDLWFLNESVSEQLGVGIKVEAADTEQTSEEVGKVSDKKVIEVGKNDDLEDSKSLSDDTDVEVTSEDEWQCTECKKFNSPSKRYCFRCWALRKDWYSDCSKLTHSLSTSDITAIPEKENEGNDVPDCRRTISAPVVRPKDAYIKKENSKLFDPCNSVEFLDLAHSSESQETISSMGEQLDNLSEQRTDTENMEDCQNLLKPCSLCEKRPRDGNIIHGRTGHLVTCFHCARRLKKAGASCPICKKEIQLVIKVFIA
Target sequence (Q00987 whole entry, looked up): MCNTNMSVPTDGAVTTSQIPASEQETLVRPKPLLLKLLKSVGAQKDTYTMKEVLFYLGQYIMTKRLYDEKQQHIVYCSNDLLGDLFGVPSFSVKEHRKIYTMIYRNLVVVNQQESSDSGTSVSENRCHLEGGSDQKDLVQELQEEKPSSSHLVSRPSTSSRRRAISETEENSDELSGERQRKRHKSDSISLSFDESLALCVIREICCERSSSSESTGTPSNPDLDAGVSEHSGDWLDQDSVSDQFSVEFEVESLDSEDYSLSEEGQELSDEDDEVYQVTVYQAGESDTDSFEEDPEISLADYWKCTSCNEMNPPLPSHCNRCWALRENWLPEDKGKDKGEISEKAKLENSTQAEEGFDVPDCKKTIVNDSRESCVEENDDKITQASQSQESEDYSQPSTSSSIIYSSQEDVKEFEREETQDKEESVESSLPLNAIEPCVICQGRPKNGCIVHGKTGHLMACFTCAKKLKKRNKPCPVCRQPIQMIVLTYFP
aSyn 5UTR inh: 5' untranslated region of α-synuclein, MLPCN primary screen; 300,000 compounds, 0.82% hits; inhibition, % (tested at 7.5 µM); AID 1813; alpha-synuclein 5'UTR reporter, inhibitor activity; in the data active = inhibition above about 60%;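 note: H4 neuroglioblastoma cells stably carrying SNCA 5'UTR luciferase fusion; 0% = DMSO wells and 100% = positive control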
697 NFkB inh: inhibitors of the PMA/ionomycin-induced NF-kB reporter in 697 B cells | 697 B-cell NF-kB luciferase reporter, 16 h | inhibition, % at 4 µM | 330,000 compounds, 0.33% hits | AID 435022; in the data active = inhibition above about 35%
Jurkat NFkB inh: lowers PMA/ionomycin-induced NF-kB signal in Jurkat cells. PMA/ionomycin-induced NF-kB luciferase reporter, luminescence. inhibition, % at 4 µM. 330,000 compounds, 0.53% hits. AID 435003; in the data active = inhibition above about 50%
Mdm2 MdmX conf: human Mdm2/MdmX binding inhibition, confirmed; shares compounds with Mdm2-MdmX inh; luminescent assay; inhibition, % at 8 µM; 10,000 compounds, 55% hits; in the data active = inhibition above about 40%
FLuc counter: inhibits full-length luciferase, flagging false Mdm2/MdmX hits; shares compounds with Mdm2-MdmX inh; 6,200 compounds, 77% hits; SaOS-2 full-length luciferase counterscreen, luminescence; inhibition, % at 8 µM; AID 504607;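 active = mean inhibition at 8 µM reaching about 37%, which flags the compound as non-specific, limit read from the data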;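 note: p53-null SaOS-2 cells with luciferase driven by a doxycycline-inducible promoter; compound on cells about two nights before reading with doxycycline added after day one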
Starred values were filed as active, the others as inactive; · = not tested or not shown.

SMILES	KLF5 inhibitor	Gli-Sufu block	Mdm2-MdmX inh	aSyn 5UTR inh	697 NFkB inh	Jurkat NFkB inh	Mdm2 MdmX conf	FLuc counter
COc1ccc([C@@H]2CC=C(C(=O)O)[C@H](c3ccc(C)cc3)N2S(=O)(=O)c2ccccc2C)cc1	·	-1	8	·	16	8	·	·
COc1ccc(CN2C[C@]3(CO)O[C@@H](CO)C[C@@H]3S2(=O)=O)cc1	·	10	29	·	11	·	·	·
COc1ccccc1-c1cc(C(=O)NC2CCN(C)CC2)c2ccc(Cl)c(C)c2n1	-20	6	99*	101*	20	44	68*	37*
O=C(Cc1nnc(NC(=O)c2ccccc2)s1)N/N=C\c1ccc(O)c(O)c1	11	5	-4	-10	-16	-7	·	·
Cc1ccc2c(c1)c1c(n2CC(O)CNC2CCCCC2)CCCC1 (centres undefined)	-6	4	100*	38	4	12	46*	51*
COc1ccc(NC2=C(C)C(=O)CC2)cc1	-30	29	59*	-29	25	-11	39	90*
Cc1ccc(-c2nc3cccnc3s2)cc1NC(=O)C1c2ccccc2Oc2ccccc21	6	12	70*	-58	-31	-3	10	·
C#CCOCCOCCOCCNc1nc(N2CCN(C(=O)CCCCCCCCCCNC(=O)[C@H]([C@@H](C)CC)n3cc(CCCCCN)nn3)CC2)nc(N2CCN(C(=O)CCCCCCCCCCNC(=O)[C@@H]([C@H](C)O)n3cc(C)nn3)CC2)n1	·	-2	98*	·	-25	49	55*	40*
CCN1C(=O)c2ccccc2Sc2ccc(C(=O)NCCCN3CCCCC3)cc21	-57	42	51*	19	-3	-16	10	·
CCN1CCN(C(=O)NS(=O)(=O)c2ccc(C)cc2)CC1	-38	4	2	-2	2	6	·	·
O=C(NCc1csc2ccccc12)Nc1cc(Cl)cc(Cl)c1	-4	-2	69*	-25	18	6	17	·
C[C@@]12C(=O)Nc3ccc(Cl)cc3C(=O)N1[C@H]1c3cc(Cl)ccc3OC[C@@H]1[C@@H]2c1ccccc1	·	-8	53*	·	22	0	14	·
O=C(Nc1cnccn1)Nc1ccccc1Cl	3	-12	6	-8	-16	1	·	·
COc1ccc2sc(N(CCCN(C)C)C(=O)c3ccc(S(=O)(=O)N4CCc5ccccc5C4)cc3)nc2c1	·	6	100*	3	-4	-35	99*	55*
COc1ccccc1N=c1oc2c(OC)cccc2cc1C(=O)NCc1ccco1	-5	9	51*	6	-4	-5	3	·
Cc1c(CCOC(=O)CC23CC4CC(CC(C4)C2)C3)sc[n+]1CC(=O)c1ccccc1	-37	38	54*	-39	-48	-13	18	·
O=C(c1ccc(=O)[nH]n1)N1CCN(S(=O)(=O)c2ccc(C(F)(F)F)cc2)CC1	·	1	2	·	6	-2	·	·
CCOC(=O)c1ccc(N=c2sc(C(=O)OC)cc(=O)n2Cc2ccco2)cc1	-7	18	55*	-8	-5	16	2	·
COc1ccc(OC)c(C2=Nn3c(nnc3C3CCCCC3)SC2)c1	-18	10	23	25	-19	-16	·	·
Cc1cc(OCC(=O)OCC(=O)Nc2ccc(Cl)cn2)ccc1Cl	·	2	-8	·	1	4	·	·
O=C(Cc1cc2ccccc2o1)NCc1ccc(F)cc1	-19	6	12	-79	-2	18	·	·
COc1cc2nc(=S)n3[nH]c(COc4ccccc4C)nc3c2cc1OC	-1	7	4	35	-1	9	·	·
O=c1c2ccccc2sn1-c1ccc(F)cc1	·	6	51*	·	-1	-23	12	·
Cc1nn(C)c(C)c1NC(=O)CSc1nc(Cc2ccccc2)nc2c1cnn2-c1ccccc1	-35	-12	94*	17	-42	-8	57*	103*
Cc1nn(-c2ccccc2)c(N2CCCC2)c1/C=N/NC(=O)c1cc(-c2ccccc2)nc2ccccc12	4	7	57*	12	1	7	47*	68*
SMILES	KLF5 inhibitor	Gli-Sufu block	Mdm2-MdmX inh	aSyn 5UTR inh	697 NFkB inh	Jurkat NFkB inh	Mdm2 MdmX conf	FLuc counter
Cc1ccccc1C1C(C#N)=C2NC(=O)c3c(sc4c3CCCCC4)N2C2=C1C(=O)CC(C)(C)C2 (centres undefined)	3	·	82*	-9	-35	-4	63*	38*
COc1ccccc1-c1csc(NC(=O)c2ccc(N3C(=O)CCC3=O)cc2)n1	6	-4	-4	11	10	5	·	·
C=CCOc1ccccc1CNCCNC(=O)c1nonc1N	-3	·	8	3	9	-8	·	·
CN(C(=O)CSc1nc2[nH]ncc2c(=O)[nH]1)c1ccccc1	·	-4	2	15	6	1	·	·
c1ccc(-c2cc(-c3nnc4n3N=C(c3ccc5ccccc5c3)CS4)[nH]n2)cc1	-31	1	57*	30	-20	-5	78*	76*
CN(C)c1ccc(-c2nn3c(-c4cccnc4)nnc3s2)cc1	·	-5	45	-9	19	-8	·	·
Cc1ccc(N/N=C(\C#N)C(=O)c2ccsc2)cc1	-52	5	-1	-50	-32	0	·	·
Cc1oc(CN2CCOCC2)cc1C(=O)O	0	-4	-42	11	5	5	·	·
CSc1nc(C2CC2)cc(-c2cccs2)c1C#N	-27	-9	88*	27	-4	6	79*	79*
COc1cc(OC)cc(-c2sc3ccc(OC)cc3c2C#CC2(N)CCCCC2)c1	·	2	96*	·	11	6	25	·
CC(OC(=O)c1cccc(-n2cnnn2)c1)c1nc2ccccc2c(=O)[nH]1 (centres undefined)	·	2	10	·	6	3	·	·
Cc1ccc(-n2c(O)c(/C=N/Nc3ccc(S(=O)(=O)N4CCOCC4)cc3[N+](=O)[O-])c3ccccc3c2=O)c(C)c1	-23	20	55*	17	12	12	26	·
O=C(CCN1C(=O)/C(=C\c2ccccc2F)SC1=S)N1CCCCC1	-22	-15	93*	-117	5	19	67*	105*
CC(C)Cn1c(N)c(C(=O)COC(=O)CCNS(=O)(=O)c2ccccc2)c(=O)n(C)c1=O	·	1	8	20	5	-4	·	·
CCC1=Nc2cc(C(=O)NCCN3CCOCC3)ccc2Sc2ccc(C)cc21	2	-5	-37	-22	-10	-6	·	·
CCOC(=O)C1(CCc2ccccc2)CCN(C(=O)C(C)n2cncn2)CC1 (centres undefined)	10	2	-3	7	7	5	·	·
c1cncc(-c2nc3ccccc3[nH]2)c1	-65	-9	6	-88	15	0	·	·
COc1cccc(C(=O)Oc2c(CN3CCOCC3)cc(Cl)c3cccnc23)c1	-11	23	54*	89*	-5	13	56*	49*
